Laboratory results as given in PubChem BioAssay (NCI).
The panel holds about 83,000 compounds, 20% with a hit somewhere; the sample as a whole holds those more often.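 Single-concentration screen, 48 h exposure, 96-well plates. Endpoint: percent growth. Below 10 = active.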 A number with no mark means an inactive call. Activity calls are given as the source filed them.

Legend:
Assay in all cases: NCI-60 one-dose screen, 48 h (100 = growth as untreated, 0 = no growth, -100 = all killed)
Conditions in all cases: 10 µM unless noted
NCI-H23 lung = test system: NCI-H23 lung
NCI-H226 lung = test system: NCI-H226 lung
NCI-H322M lung = test system: NCI-H322M lung
HOP-62 NSCLC = test system: HOP-62 NSCLC
NCI-H460 lung = test system: NCI-H460 lung
NCI-H522 lung = test system: NCI-H522 lung
A549/ATCC NSCLC = test system: A549/ATCC NSCLC
786-0 renal = test system: 786-0 renal
COLO 205 colon = test system: COLO 205 colon
DU-145 prostate = test system: DU-145 prostate
K-562 leukemia = test system: K-562 leukemia
MALME-3M melanoma = test system: MALME-3M melanoma
MDA-MB-231 breast = test system: MDA-MB-231 breast
RXF 393 renal = test system: RXF 393 renal
SF-268 CNS = test system: SF-268 CNS
SF-295 CNS = test system: SF-295 CNS
SF-539 CNS = test system: SF-539 CNS
UACC-257 melanoma = test system: UACC-257 melanoma
M14 melanoma = test system: M14 melanoma

Structure (SMILES)	growth (NCI-H23 lung)	growth (NCI-H226 lung)	growth (NCI-H322M lung)	growth (HOP-62 NSCLC)	growth (NCI-H460 lung)	growth (NCI-H522 lung)	growth (A549/ATCC NSCLC)	growth (786-0 renal)	growth (COLO 205 colon)	growth (DU-145 prostate)	growth (K-562 leukemia)	growth (MALME-3M melanoma)	growth (MDA-MB-231 breast)	growth (RXF 393 renal)	growth (SF-268 CNS)	growth (SF-295 CNS)	growth (SF-539 CNS)	growth (UACC-257 melanoma)	growth (M14 melanoma)
CCCCNC(c1ccc(Cl)cc1)C(O)c1ccc(Cl)cc1 (stereo not given)	38.5%	65.7%	51.4%	40.6%	7.67% (active)	35.2%	63.5%	50%	-71.4% (active)	37.2%	0.937% (active)	39.7%	5.73% (active)	58.4%	55.9%	41.3%	68.3%	86%	25.7%
C[C@@H]1C[C@@]2(C)[C@@H](CC[C@@H]3[C@@H]2CC[C@]2(C)C(=O)CC[C@@H]32)CC1=O	104%	102%	96.1%	78.9%	108%	91.9%	–	93.2%	99.5%	108%	93.1%	118%	103%	49.7%	102%	90.7%	95%	113%	96.9%
COC1=CC(=O)O[C@@H](/C=C/c2ccc3c(c2)OCO3)C1	117%	92.8%	97.5%	112%	118%	98.3%	97%	112%	125%	141%	93.9%	119%	107%	–	111%	122%	107%	120%	109%
COC(=O)[C@@H](C)C[C@H](Cc1ccccc1)NC(=O)c1csc([C@@H](C[C@H](C(C)C)N(C)C(=O)[C@H](C)NC(=O)[C@H]2CCCCN2C)OC(C)=O)n1	46%	61%	40.6%	32.6%	12%	8.96% (active)	46.6%	35%	-16.2% (active)	4.34% (active)	10% (active)	44.2%	19.5%	8.78% (active)	46.9%	17%	-2.07% (active)	45.8%	5.98% (active)
CC12CCC3C(C=CC4=C(N)C(=O)CCC43C)C1CCC2=O (stereo not given)	74.1%	96.3%	88.4%	112%	83.8%	76.6%	103%	89.3%	121%	62.4%	-26.9% (active)	70.8%	101%	95.2%	89%	105%	82.8%	86.7%	79.5%
COC(=O)[C@@H](C)C[C@H](Cc1ccccc1)NC(=O)c1cccc([C@@H](C[C@H](C(C)C)N(C)C(=O)[C@@H](NC(=O)[C@H]2CCCCN2C)C(C)C)OC(C)=O)n1	38.9%	68.1%	47.6%	23.2%	7.05% (active)	-22.2% (active)	14.2%	14.4%	-54.5% (active)	10.5%	7.86% (active)	77.9%	-4.66% (active)	46.1%	30.8%	6.28% (active)	2.03% (active)	49.7%	-10.9% (active)
CC[C@@H]1[C@@H](C)O[C@@](O)([C@@H](C)[C@H](O)[C@H](C)[C@H]2OC(=O)/C=C/C=C/[C@H](C)[C@@H]([C@@H](C)[C@@H](O)[C@H](C)[C@@]3(O)C[C@@H](O[C@H]4C[C@@H](O)[C@H](O)C(C)O4)[C@H](CC)[C@@H](C)O3)OC(=O)/C=C/C=C/[C@@H]2C)C[C@H]1O[C@@H]1C[C@@H](O)[C@H](O)C(C)O1 (stereo not given in full)	-73.9% (active)	-57.5% (active)	-96.6% (active)	-80.6% (active)	-72.6% (active)	-81.8% (active)	-89.7% (active)	-86.1% (active)	-78.4% (active)	-97.5% (active)	-71.6% (active)	-97% (active)	-68.3% (active)	-96.7% (active)	-86.3% (active)	-86.5% (active)	-96.8% (active)	-89.5% (active)	-83.9% (active)
CC1=C([Te]c2ccc(O)cc2)C(=O)c2ccccc2C1=O	-19.6% (active)	-35.4% (active)	22.3%	-25.2% (active)	-27.6% (active)	0.775% (active)	6.97% (active)	-1.41% (active)	-88.5% (active)	7.43% (active)	-36.6% (active)	5.22% (active)	3.12% (active)	-0.398% (active)	13.8%	-37.4% (active)	-19.1% (active)	11.7%	-24.2% (active)
